PubChem BioAssay (NCATS)
Inconclusive results are not listed. Where a call stands in place of a potency, no number is given. The source made the active and inactive calls. Calls follow the shape of the dose curve; as a rule, active = well fitted inhibition curve with a large enough effect; inconclusive = small, poorly fitted or top-dose-only effect; inactive = flat fitted curve, though single readings scatter.
Potency is read from the fitted curve at half-maximal effect.

Each compound was assayed against Dual specificity protein kinase CLK4 (Homo sapiens) (UniProt Q9HAZ1) (assay: qHTS Assay for Inhibitors of CDC-like Kinase 4 (ADP-FP Assay) (AID 1795; also: nearly all actives have a fitted effect of over 60% in size)). Conditions: Transcreener ADP fluorescence polarization; series mostly up to 50 µM.
Dual specificity protein kinase CLK4 (Homo sapiens), sequence (Q9HAZ1 whole entry, looked up): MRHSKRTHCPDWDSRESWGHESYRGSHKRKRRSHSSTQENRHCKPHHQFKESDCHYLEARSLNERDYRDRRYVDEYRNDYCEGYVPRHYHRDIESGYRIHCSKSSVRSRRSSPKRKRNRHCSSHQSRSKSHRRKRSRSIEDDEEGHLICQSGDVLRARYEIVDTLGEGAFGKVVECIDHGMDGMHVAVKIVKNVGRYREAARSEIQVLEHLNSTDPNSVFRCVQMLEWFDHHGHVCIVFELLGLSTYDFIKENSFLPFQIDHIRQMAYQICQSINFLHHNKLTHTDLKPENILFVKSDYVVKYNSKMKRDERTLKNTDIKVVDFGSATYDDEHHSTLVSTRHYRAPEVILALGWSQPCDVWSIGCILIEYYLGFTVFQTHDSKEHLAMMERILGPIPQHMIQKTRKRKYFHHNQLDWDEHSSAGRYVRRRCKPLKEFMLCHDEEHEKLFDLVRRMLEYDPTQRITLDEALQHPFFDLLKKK
Description: NIH Molecular Libraries Probe Production Centers Network [MLPCN] NIH Chemical Genomics Center [NCGC] MLPCN Grant: 1R03MH084827-01 Assay Submitter (PI): Tom Misteli NCGC Assay Overview: Clk4 (Invitrogen cat # PV3839) was assayed using ATP and the RS repeat peptide (AnaSpec cat # 61722) as substrates using Transcreener (trade mark), a competitive fluorescence polarization (FP) assay. For the present assay, we used the Orange TranscreenerTM ADP2 (BellBrooks Labs, Madison, Wis) detection system to monitor ADP production in the kinase reaction. […] This allows the ADP tracer to freely rotate leading to a decrease in the observed FP value. The amount of ADP produced can then be calculated using a calibration curve. The positive control for the assay was TG003 (Sigma-Aldrich, cat # 300801-52-9) which is a Clk4 inhibitor [2].
NCGC Assay Protocol Summary: Two uL/well of substrate-buffer solution (100 uM RS peptide, 1 uM ATP, 25 mM Tris pH7.5, 10 mM MgCl2, 0.5 mM EGTA, 2.5 mM DTT, 0.01% Triton X-100 final concentration) was dispensed into 1,536-well assay plates (Greiner, solid black medium-binding plates) with Aurora Discovery BioRAPTR Flying Reagent Dispenser (FRD; Beckton-Dickenson). Using a Kalypsys pin tool equipped with a 1,536-pin tool, 23 nL of compound solution was transferred to the assay plate. Two uL/well Clk4-buffer solution (6.25 nM Clk4, 25 mM Tris pH 7.5, 10 mM MgCl2, 0.5 mM EGTA, 2.5 mM DTT, 0.01% Triton X-100, final concentration) was then added using the FRD yielding a total kinase reaction volume of 4 uL/ well. Then 4 uL/well of detection mixture (4 nM orange fluorescent tracer, 1 ug/mL ADP antibody, final concentration) was then added after an hour and the polarization signal was measured using the EnVision plate reader (PerkinElmer, Waltham, MA) after 30 min of room temperature incubation using the following filters and program settings: BODIPY TMR FP dual Enh mirror (barcode 682); BODIPY-TMR 531 (barcode 105) excitation; BODIPY-TMR FP P/S polarized 595 nm filters (barcodes 210 and 211, respectively); 100% light; 150 flashes; 1.35 G-factor; Detector gains were 685 for the 1st detector; 630 for the 2nd detector.
With COc1cccc(Nc2ncc3nc(-c4cccs4)c(=O)n(C[C@H]4CCCO4)c3n2)c1 the Potency was “inactive”. In the case of O=c1c(CCc2ccccc2)nc2cnc(Nc3ccccc3)nc2n1C[C@H]1CCCO1, the Potency is reported as “inactive”. In the case of CN(C)c1ccc(-c2cncnc2NCCN2CCOCC2)cc1, the Potency is reported as “inactive”. In the case of c1ccc(Nc2nc(-c3ccoc3)nc3ccccc23)cc1, the Potency is reported as 7.94 µM (active). For COc1ccc2[nH]cc(CCNc3ncncc3-c3ccccc3C(F)(F)F)c2c1, the Potency was “inactive”. In the case of O=c1c(-c2ccccc2)nc2cnc(Oc3ccccc3)nc2n1C[C@H]1CCCO1, the Potency is reported as “inactive”. With COc1cccc(-c2cncnc2NCCN2CCOCC2)c1 the Potency was “inactive”. N#CCCn1c(=O)c(-c2ccc(Cl)cc2)nc2cnc(N3CCOCC3)nc21 was tested, and the Potency was “inactive”. Clc1ccccc1-c1nc(Nc2ccncc2)c2ccccc2n1 was tested, and the Potency was 10 µM (active). In the case of COc1ccc(-c2nc3cnc(N4CCOCC4)nc3n(-c3ccc(OC)cc3)c2=O)cc1, the Potency is reported as “inactive”. For CN(C)c1ncc2nc(CCc3ccccc3)c(=O)n(CCc3ccccc3)c2n1, the Potency was “inactive”. COc1ccccc1-c1ccc2ncnc(N3CCNCC3)c2c1 was tested, and the Potency was 7.94 µM (active). With Cc1cnc(CNc2ncnc3ccc(-c4ccccc4Cl)cc23)cn1 the Potency was 10 µM (active). With CN1CCN(c2ncnc3ccc(-c4ccccc4C(F)(F)F)cc23)CC1 the Potency was “inactive”. CN(C)C(=O)c1ccc(-c2nc(N3CCOCC3)c3ccccc3n2)cc1 was tested, and the Potency was “inactive”. In the case of COc1cccc(Cn2c(=O)cnc3cnc(N(C)C)nc32)c1, the Potency is reported as “inactive”. With COc1ccc2[nH]cc(CCNc3ncncc3-c3ccccc3Cl)c2c1 the Potency was 12.6 µM (active). In the case of COc1ccc(CNc2ncncc2-c2ccccc2OC)c(OC)c1, the Potency is reported as “inactive”. For Cc1nc2cnc(Oc3cccc(Cl)c3)nc2n(Cc2ccc(F)cc2)c1=O, the Potency was “inactive”. O=c1cnc2cnc(N3CCOCC3)nc2n1Cc1cccs1 was tested, and the Potency was “inactive”. In the case of O=c1c(CCc2ccccc2)nc2cnc(N3CCNCC3)nc2n1-c1ccccc1, the Potency is reported as “inactive”. With Cc1ccccc1-c1ccc2ncnc(NCCN3CCOCC3)c2c1 the Potency was “inactive”. In the case of CN(C)C(=O)c1ccc(-c2ccc3ncnc(Nc4ccc(F)cc4)c3c2)cc1, the Potency is reported as “inactive”. With COc1ccc(Oc2ncc3nc(-c4ccc(F)cc4)c(=O)n(C[C@H]4CCCO4)c3n2)cc1 the Potency was “inactive”. For COc1ccc2[nH]cc(CCNc3ncncc3-c3ccoc3)c2c1, the Potency was 3.55 µM (active). In the case of Cc1cnc(CNc2ncnc3ccc(-c4ccc(N(C)C)cc4)cc23)cn1, the Potency is reported as “inactive”. With COc1ccccc1CNc1nc(-c2ccc(C(=O)N(C)C)cc2)nc2ccccc12 the Potency was “inactive”. COc1ccccc1CNc1nc(-c2ccoc2)nc2ccccc12 was tested, and the Potency was “inactive”. COc1ccc2[nH]cc(CCNc3ncncc3-c3ccc4c(c3)OCO4)c2c1 was tested, and the Potency was 10 µM (active). With Cc1ccccc1-c1ccc2ncnc(-n3ccnc3)c2c1 the Potency was 3.98 µM (active). In the case of COCCn1c(=O)c(CCc2ccccc2)nc2cnc(N(C)C)nc21, the Potency is reported as “inactive”. In the case of COc1ccccc1-c1nccc(NCc2cccs2)n1, the Potency is reported as “inactive”. With CCNc1ncc2ncc(=O)n(Cc3ccc(F)cc3)c2n1 the Potency was 11.2 µM (active). For COCCn1c(=O)c(-c2cccc(C#N)c2)nc2cnc(Oc3cccc(Cl)c3)nc21, the Potency was “inactive”. With CN1CCN(c2ncc3nc(-c4ccccc4)c(=O)n(Cc4cccs4)c3n2)CC1 the Potency was “inactive”. For c1ccc2c(NCCN3CCOCC3)nc(-c3ccoc3)nc2c1, the Potency was “inactive”. With CCNc1ncc2nc(-c3ccccc3)c(=O)n(CCC#N)c2n1 the Potency was “inactive”. COc1ccc(Oc2ncc3nc(-c4cc(F)cc(F)c4)c(=O)n(C4CC4)c3n2)cc1 was tested, and the Potency was “inactive”. With CNc1ncncc1-c1ccccc1CN(C)C the Potency was “inactive”. Cc1nc2cnc(N3CCN(C)CC3)nc2n(CCc2ccccc2)c1=O was tested, and the Potency was “inactive”.
